In PubChem BioAssay (NCI):
Compounds without any hit were thinned out: in the full panel of roughly 79,000, 15% have a hit. Active and inactive are the calls of the source. Cut-off read from the data, not from the text of the source: active = growth inhibition above about 70%; inactive = the rest.

Columns and labels:
[1] = NCI Yeast Anticancer Drug Screen. Data for the rad50 strain (AID 155);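 note: 0% = growth of vehicle-only cultures of the same strain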; details: S. cerevisiae rad50 strain growth inhibition, hits give high values
Procedure, shortened: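 Growth of the mutant yeast was measured after compound exposure and referenced to vehicle-treated cultures.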

[2] = NCI Yeast Anticancer Drug Screen. Data for the mec2-1 strain (AID 157); details: S. cerevisiae mec2-1 strain, hits give high values
Procedure, shortened: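 Mutant yeast (mec2-1) grown with compound; growth inhibition relative to vehicle control reported.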

[3] = NCI Yeast Anticancer Drug Screen. Data for the sgs1 mgt1 strain (AID 161);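 note: 0% = growth of cultures given vehicle only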; details: S. cerevisiae sgs1 mgt1 strain, hits give high values
Procedure, shortened: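 Yeast cells carrying a defined DNA-repair defect were exposed to test compounds. Growth inhibition was measured relative to vehicle-treated controls.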

[4] = NCI Yeast Anticancer Drug Screen. Data for the cln2 rad14 strain (AID 165);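 note: 0% = growth equal to vehicle treated cultures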; details: S. cerevisiae cln2 rad14 strain, hits give high values
Procedure, shortened: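 Readout is yeast growth inhibition versus vehicle-treated controls, using a strain with cln2 and rad14 alterations exposed to compound.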

[5] = NCI Yeast Anticancer Drug Screen. Data for the bub3 strain (AID 167); details: S. cerevisiae bub3 mutant strain, hits give high values
Procedure, shortened: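 Whole-cell yeast assay. The mutant strain was incubated with compounds, and growth inhibition was determined by comparison with vehicle-treated cells.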

[6] = NCI Yeast Anticancer Drug Screen. Data for the mlh1 rad18 strain (AID 175); details: S. cerevisiae mlh1 rad18 strain growth inhibition, hits give high values
Procedure, shortened: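 Genetically defined yeast (DNA repair-deficient) exposed to compounds; growth inhibition determined relative to vehicle.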

[7] = at 5.0 µM (retest, dose inferred, filed as 0.5)
[8] = at 50.0 µM (retest, dose inferred, filed as 5.0)

Measured: growth inhibition

CN(C)c1ccc(C(c2c(O)c3ccccc3oc2=O)c2c(O)c3ccccc3oc2=O)cc1
inactive: [1]; [7] 0% | [1]; [8] 40% | [1]; at 50.0 µM 59.2% | [2]; [7] -8% | [2]; [8] 26% | [2]; at 50.0 µM 65.6% | [3]; [7] 4% | [3]; [8] 42% | [3]; at 50.0 µM 60% | [4]; [7] -5% | [4]; [8] 13% | [4]; at 50.0 µM 18.5% | [5]; [7] -3% | [5]; [8] 16% | [5]; at 50.0 µM 34.3% | [6]; [7] -3% | [6]; [8] 13% | [6]; at 50.0 µM 51%

CC([CH2][Hg][Cl])c1ccccc1 (configuration not stated)
active: [1]; [7] 99% | [1]; [8] 99% | [1]; at 50.0 µM 99.3% | [2]; [7] 100% | [2]; [8] 100% | [2]; at 50.0 µM 99.5% | [3]; [7] 100% | [3]; [8] 99% | [3]; at 50.0 µM 99.6% | [4]; [7] 99% | [4]; [8] 99% | [4]; at 50.0 µM 99.5% | [5]; [7] 99% | [5]; [8] 99% | [5]; at 50.0 µM 99.6% | [6]; [7] 100% | [6]; [8] 99% | [6]; at 50.0 µM 99.5%

O=C(O)c1cccc2cccc(C(=O)O)c12.[Hg]
active: [1]; [7] 99% | [1]; [8] 99% | [1]; at 50.0 µM 99.4% | [2]; [7] 100% | [2]; [8] 100% | [2]; at 50.0 µM 99.5% | [3]; [7] 100% | [3]; [8] 99% | [3]; at 50.0 µM 99.7% | [4]; [7] 99% | [4]; [8] 99% | [4]; at 50.0 µM 98.5% | [5]; [7] 99% | [5]; [8] 99% | [5]; at 50.0 µM 99.2% | [6]; [7] 99% | [6]; [8] 99% | [6]; at 50.0 µM 99.6%

CCc1cc(C)cc2[n+]1CC=C2
inactive: [1]; [7] -8% | [2]; [7] -5% | [3]; [7] -5% | [4]; [7] -1% | [5]; [7] -2% | [6]; [7] -6%
active: [1]; [8] 83% | [1]; at 50.0 µM 98% | [2]; [8] 95% | [2]; at 50.0 µM 96.4% | [3]; [8] 98% | [3]; at 50.0 µM 98.3% | [4]; [8] 92% | [4]; at 50.0 µM 98.1% | [5]; [8] 87% | [5]; at 50.0 µM 98% | [6]; [8] 93% | [6]; at 50.0 µM 97.8%

CC1Oc2cc3c(-c4c(O)cc(O)c5c(O)c6c(cc45)OC(C)C(C)C6=O)c(O)cc(O)c3c(O)c2C(=O)C1C (configuration not stated)
inactive: [1]; [7] 8% | [2]; [7] -10% | [3]; [7] -2% | [4]; [7] 30% | [4]; [8] 69% | [5]; [7] -8% | [6]; [7] 10%
active: [1]; [8] 85% | [1]; at 50.0 µM 83.1% | [2]; [8] 83% | [2]; at 50.0 µM 84.2% | [3]; [8] 86% | [3]; at 50.0 µM 83% | [4]; at 50.0 µM 82.8% | [5]; [8] 81% | [5]; at 50.0 µM 81.2% | [6]; [8] 84% | [6]; at 50.0 µM 84.2%

COC(=O)C1c2c(C)cc3n2C(C=CC3)C1C(=O)OC (configuration not stated)
active: [2]; [8] 96% | [4]; [8] 78% | [5]; [8] 92%
inactive: [1]; [7] 7% | [1]; [8] 69% | [1]; at 50.0 µM 13.2% | [2]; [7] 36% | [2]; at 50.0 µM 19.1% | [3]; [7] -6% | [3]; [8] 24% | [3]; at 50.0 µM 4.95% | [4]; [7] 67% | [4]; at 50.0 µM 26.6% | [5]; [7] 64% | [5]; at 50.0 µM -10.2% | [6]; [7] -9% | [6]; [8] 54% | [6]; at 50.0 µM -3.5%

Nc1nc2ncnc(N)c2nc1-c1ccc(N(CCCl)CCCl)cc1
active: [3]; at 50.0 µM 85.4%
inactive: [1]; [7] -2% | [1]; [8] 46% | [1]; at 50.0 µM 55.7% | [2]; [7] -3% | [2]; [8] 38% | [2]; at 50.0 µM 46% | [3]; [7] -3% | [3]; [8] 54% | [4]; [7] 6% | [4]; [8] 18% | [4]; at 50.0 µM 16.4% | [5]; [7] -1% | [5]; [8] 40% | [5]; at 50.0 µM 13.7% | [6]; [7] -5% | [6]; [8] 35% | [6]; at 50.0 µM 68.8%

C[PH+](C)C.C[PH+](C)C.[Au]
active: [1]; [8] 70% | [1]; at 50.0 µM 85.7% | [2]; [8] 89% | [2]; at 50.0 µM 91.8% | [3]; [8] 82% | [3]; at 50.0 µM 91% | [4]; at 50.0 µM 88% | [5]; at 50.0 µM 89.5% | [6]; [8] 91% | [6]; at 50.0 µM 89%
inactive: [1]; [7] 36% | [2]; [7] 30% | [3]; [7] 59% | [4]; [7] 18% | [4]; [8] 32% | [5]; [7] 27% | [5]; [8] 57% | [6]; [7] 68%

CCN(CC)C(=S)[S-].CCN(CC)C(=S)[S-].O=C(O)CC([S-])C(=O)O.[Fe+3] (configuration not stated)
inactive: [1]; [7] 4% | [1]; at 50.0 µM 61.8% | [2]; [7] 9% | [2]; at 50.0 µM 55.8% | [3]; [7] 35% | [4]; [7] 30% | [4]; at 50.0 µM 43.8% | [5]; [7] -1% | [5]; at 50.0 µM 45.7% | [6]; [7] 38%
active: [1]; [8] 98% | [2]; [8] 99% | [3]; [8] 99% | [3]; at 50.0 µM 76.8% | [4]; [8] 98% | [5]; [8] 98% | [6]; [8] 98% | [6]; at 50.0 µM 87.2%
